HT1080 IDH1KD tx: qHTS for induction of synthetic lethality in tumor cells producing 2HG: qHTS for the HT-1080-IDH1KD cell line; HT-1080 IDH1 knockdown viability, ATP luminescence, 48 h; Potency, µM (series often up to 46.1 µM), without a hit: at the top dose activity, negative = toxicity, usual class: cytotoxic; actives 2% (n = 360,000);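 note: potency is the fitted concentration of half-maximal effect; 0% = DMSO wells and -100% = cell-free medium wells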
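Using the IDH1-knockdown HT-1080 line run in the same batch and compound series as the NT line, viability after 48 h at 37 °C was determined by CellTiter-Glo luminescence and expressed as % activity.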
IL1B secr inh: qHTS for Inhibitors of Inflammasome Signaling: IL-1-beta AlphaLISA Primary Screen; THP-1 LPS/ATP IL-1B secretion, AlphaLISA, 16 h; active compounds read low; activity change, % at 57.5 µM; actives 4.7% (n = 360,000); in the data active = activity change below about -50%; inconclusive = mostly about -30% to -49%
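Secreted IL-1B measured by AlphaLISA bead assay after 16 h compound exposure of THP-1 cells; compounds (final up to 57.5 uM) added 1 h before LPS (250 ng/mL) and ATP (1.25 mM) stimulation; lower signal means less secretion.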
ALOX12 inh: Primary qHTS assay for inhibitors of human arachidonate 12S-lipoxygenase (ALOX12): Round 2; Polyunsaturated fatty acid lipoxygenase ALOX12 (Homo sapiens), P18054; purified 12hLO, xylenol orange hydroperoxide absorbance; Potency, µM (highest dose often 108 µM), for the others: at the highest dose activity change, negative = inhibition, hits mostly inhibitors; actives 1.1% (n = 580,000); note: potency is the fitted concentration of half-maximal effect
Target sequence (P18054 whole entry, looked up): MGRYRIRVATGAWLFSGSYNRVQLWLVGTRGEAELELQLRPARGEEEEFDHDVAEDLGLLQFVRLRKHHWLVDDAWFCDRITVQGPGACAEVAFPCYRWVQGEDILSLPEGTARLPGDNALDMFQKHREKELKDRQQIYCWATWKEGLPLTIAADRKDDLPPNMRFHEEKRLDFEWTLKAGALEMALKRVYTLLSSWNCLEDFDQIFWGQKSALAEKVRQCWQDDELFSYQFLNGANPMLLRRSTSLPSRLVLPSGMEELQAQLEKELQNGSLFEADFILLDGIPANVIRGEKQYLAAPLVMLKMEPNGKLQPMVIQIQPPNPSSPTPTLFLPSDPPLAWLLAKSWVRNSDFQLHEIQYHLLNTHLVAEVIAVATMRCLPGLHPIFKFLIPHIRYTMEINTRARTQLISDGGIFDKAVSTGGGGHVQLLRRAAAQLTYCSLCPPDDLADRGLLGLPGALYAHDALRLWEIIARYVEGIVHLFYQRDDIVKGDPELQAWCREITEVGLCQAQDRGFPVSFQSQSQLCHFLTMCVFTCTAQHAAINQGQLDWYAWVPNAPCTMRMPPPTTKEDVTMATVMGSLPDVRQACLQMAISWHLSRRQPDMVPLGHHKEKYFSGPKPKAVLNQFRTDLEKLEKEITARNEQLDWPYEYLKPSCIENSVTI
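Purified human 12hLO (150 nM final) in 25 mM Hepes, 0.01% Triton X-100, pH 7.0 was preincubated 15 min at room temperature with compound. Then 40 uM arachidonic acid was added, 30 min. Hydroperoxide was read by Fe-XO absorbance ratio 573/405 nm.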
HT1080-NT tox: qHTS for induction of synthetic lethality in tumor cells producing 2HG: qHTS for the HT-1080-NT fibrosarcoma cell line; HT-1080-NT fibrosarcoma viability, CellTiter-Glo ATP luminescence, 48 h; Potency, µM (top dose mostly 46.1 µM), for the others: at the highest dose activity, negative = less viability, actives largely listed as cytotoxic; actives 1.6% (n = 360,000); AID 686970, 2013;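 note: NT is the 2HG producing partner of a matched IDH1 knockdown line; potency is the fitted concentration of half-maximal effect; 0% = DMSO-treated cells and -100% = media-only wells without cells; nearly all actives have a fitted effect of over 55% in size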
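Read-out is CellTiter-Glo luminescence after 10 minutes at room temperature, following 48 hours' compound treatment of HT-1080-NT cells (750 cells/well, RPMI, 5% FBS, 37 degrees C).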
DT40 TDP1 CPT: qHTS for Inhibitors of human tyrosyl-DNA phosphodiesterase 1 (TDP1): qHTS in cells in presence of CPT. chicken DT40 Tdp1-/-;hTDP1 cells + 20 nM CPT, ATP luminescence, 48 h. Potency, µM (top dose mostly 46.2 µM), inactives show top-dose activity change, negative = growth inhibition, most hits filed as inhibitors. actives 12% (n = 420,000). AID 686979, 2013; note: potency is the fitted concentration of half-maximal effect; nearly all actives have a fitted effect of over 55% in size
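Chicken DT40 Tdp1-/- cells complemented with human TDP1, 400 cells/well, exposed to compounds plus 20 nM camptothecin for at least 48 h at 37 C; viability read as ATP content by CellTiter-Glo luminescence.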
DT40 TDP1 no CPT: qHTS for Inhibitors of human tyrosyl-DNA phosphodiesterase 1 (TDP1): qHTS in cells in absence of CPT; DT40 Tdp1-/- hTDP1 cells, no CPT, ATP luminescence, 48 h; Potency, µM (titrated, usually from 46.2 µM), inactives show top-dose activity change, negative = growth inhibition, most hits filed as inhibitors; actives 15% (n = 420,000); AID 686978, 2013; note: potency is the fitted concentration of half-maximal effect; nearly all actives have a fitted effect of over 55% in size
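Luminescent ATP content (CellTiter-Glo) served as the growth readout. Knockout chicken DT40 cells expressing human TDP1 were exposed to compounds without camptothecin for a minimum 48 hr at 37 °C.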
Numbers without * were called inactive; ? = inconclusive; · = no result given; [ ] = remark or other dose. Many of the other results were omitted from the sample, so hits are more common in it than they were. Unless noted, calls come from the whole dose curve; as a rule, active = well fitted curve in the direction sought with a large enough effect; inconclusive = small, poorly fitted or top-dose-only effect, or another doubt; inactive = no such curve, though single readings can be large; an effect the other way counts as inactive or inconclusive. Unless noted, % is set by controls: 0 for no effect and ±100 for the full control effect.

SMILES	HT1080 IDH1KD tx	IL1B secr inh	ALOX12 inh	HT1080-NT tox	DT40 TDP1 CPT	DT40 TDP1 no CPT
CCCCCCNC(=O)N[C@@H](C(=O)NCCC[C@H]1CN2C(=NC[C@@H]2Cc2ccccc2)N1CCc1cccc(OC)c1)C(C)C	-2%	-91*	·	0%	4.1µM*	4.6µM*
CC1CCN(c2cc(N3CCC(C)CC3)c([N+](=O)[O-])cc2/C=C(\C#N)c2nn(-c3ccccc3)c(N)c2C#N)CC1	-1%	-8	45%[57.4 µM]	4%	?	-27%
CCCCNc1nc2sc3c(c2c(=O)n1-c1cccc(Cl)c1)CCN(C)C3	-21%	-24	-28%	-17%	21µM*	16µM*
O=C(COc1ccccc1)Nc1cccc(S(=O)(=O)N2CCCC2)c1	4%	-2	-23%	4%	-18%	-27%
NS(=O)(=O)c1ccccc1[N+](=O)[O-]	·	·	-29%	·	·	·
O=C(c1ccc2c(c1)N(Cc1cccc(Cl)c1)C(=O)c1ccccc1S2(=O)=O)N1CCN(c2cccc(C(F)(F)F)c2)CC1	·	·	-19%	·	-27%	?
CCn1c(C(=O)N2CCC(C(=O)NCc3ccc4c(c3)OCO4)CC2)cc2sccc21	-2%	0	-2%	-26%	23µM*	15µM*
CC(C)(C)C(=O)N1CCN(c2nc3c(F)cccc3s2)CC1	·	·	-26%	·	16µM*	16µM*
CCc1noc(C)c1C(=O)OCC(=O)N1CCc2ccccc21	-3%	0	20%	-5%	5%	2.3µM*
CCOc1ccccc1C(=O)NC1CCCN(c2cc(-c3ccc(F)cc3)[nH]n2)C1 (stereo unspecified)	·	·	25%	·	·	·
CC(C)=CCN1CCN(Cc2ccc(C#N)cc2)CC1	·	·	-1%	·	·	·
CCOc1ccc(NS(=O)(=O)c2ccc(-c3cc(C)no3)s2)cc1	·	·	?	·	?	18µM*
COC(=O)Cc1ccc(NC(=O)c2ccc(C(C)(C)C)cc2)cc1	-28%	-50*	-6%	-18%	?	?
COc1cc(OC)c(NC(=O)C(C)n2nc(-c3ccccc3)c3c(c2=O)CCCC3)cc1Cl (stereo unspecified)	·	·	-8%	·	·	·
CCOC(=O)N1CCN(C(=O)C2CCCN(S(=O)(=O)c3ccc(OCC)cc3)C2)CC1 (stereo unspecified)	-11%	12	0%	-9%	?	16µM*
CCN(CC)c1ccc(NC(=O)C2CCCN(S(=O)(=O)c3cccnc3)C2)c(C)c1 (stereo unspecified)	-7%	39	248%	-5%	15µM*	10µM*
Cn1nc(C(C)(C)C)c([N+](=O)[O-])c1C(=O)Nc1ccc(Br)cc1	-26%	-29	46%	?	?	23µM*
N#Cc1cc2ccncc2c2ccccc12	-11%	-26	-7%	-4%	?	8.2µM*
CC(NC(=O)NC(=O)c1cccc(Cl)c1)c1ccccc1 (stereo unspecified)	4%	14	0%	0%	13µM*	?
CN(C)CCNC(=O)c1cccc(-c2cnc3c(NC=O)cc(-c4cccs4)cn23)c1	?	-10	-3%	?	?	?
CNS(=O)(=O)Cc1ccccc1CNC(=O)c1cc(F)cc(F)c1	·	·	-28%	·	·	·
COc1ccc(OC)c(/C=C/c2ccccc2)c1	·	·	·	·	-25%	-1%
Cc1ccc(Cl)cc1NC(=O)C(=O)NCCc1sc(-c2ccc(F)cc2)nc1C	·	·	-28%	·	?	?
CC(C)c1ccc(CN2CCC2(C)C(=O)Nc2ccc3c(c2)OCO3)cc1 (stereo unspecified)	?	21	2%	?	?	8.2µM*
Cc1[nH]c(C(=O)NOCc2ccccc2)c(C)c1C(=O)OC(C)C	·	·	4%	·	·	·
SMILES	HT1080 IDH1KD tx	IL1B secr inh	ALOX12 inh	HT1080-NT tox	DT40 TDP1 CPT	DT40 TDP1 no CPT
C=CCNc1nc(-c2ccc(O)c(C(N)=O)c2)cs1	3%	-7	-119%	1%	13µM*	18µM*
CC(=O)Nc1ccc(NC(=O)COC(=O)c2cc(=O)[nH]c3ccccc23)cc1	·	·	4%	·	·	·
O=C(Cn1nnc2ccccc2c1=O)NCc1ccco1	-1%	-5	?	-2%	-28%	-11%
CCOc1cc(/C=C2\SC(=N)N(c3nccs3)C2=O)ccc1OCCN1CCOCC1	?	-19	-11%	-27%	16µM*	21µM*
CCOC(=O)/C(O)=C(\C#N)c1nc2ccccc2[nH]1	17%	9	3%	6%	-10%	-20%
COc1cccc(Cn2cnc(-c3ccccc3OC)c2-c2ccco2)c1	-16%	0	?	-30%	18µM*	18µM*
Cc1nc2ccc(C(=O)Nc3cccc([N+](=O)[O-])c3)cc2s1	9%	-6	2%	8%	?	18µM*
Cc1cc(C)cc(NC(=O)OCCN2CCN(Cc3ccccc3)CCC2=O)c1	0%	-1	11%	-1%	-23%	23µM*
CC(C)(C)NC(=O)C(c1ccc(-c2ccccc2)cc1)n1c(=O)c(-c2ccccc2)nc2ccccc21 (stereo unspecified)	-2%	12	1%	2%	?	?
Cc1ccc2c(CNCc3cccs3)c(C(=O)O)n(Cc3ccc(F)cc3)c2c1	·	·	-27%	·	6.5µM*	5.2µM*
Cc1cc(C(=O)CN2C(=O)c3ccccc3S2(=O)=O)c(C)n1-c1ccccc1	-7%	-28	?	1%	21µM*	23µM*
Cc1ccc2c(c1)C(=O)C(=O)N2CCCOc1ccccc1	-11%	0	-19%	-2%	1µM*	2.1µM*
Cc1cc(=O)n(CC(=O)Nc2cccc(C(C)C)c2)c(N2CCOCC2)n1	·	·	26%	·	·	·
CCOC(=O)c1cc(-c2ccc(C)cc2)n(CC(=O)Nc2ccc(OC)c(Cl)c2)c1C	·	·	0%	·	18µM*	16µM*
O=C1NCc2ccccc2CC12CCN(Cc1ccccc1C(F)(F)F)C2 (stereo unspecified)	·	·	4%[6.33 µM]	·	·	·
CNc1nc(-c2ccccn2)nnc1-c1ccccc1	?	50	53%	?	?	22µM*
Cn1c(=O)c2c(SCc3cccnc3)nc(CC(C)(C)C)nc2n(C)c1=O	-18%	17	12%	-19%	15µM*	18µM*
CC(NC(=O)c1ccco1)c1nc2ccccc2n1Cc1ccccc1 (stereo unspecified)	·	·	-1%	·	·	·
COc1ccc(OC)c(CCNC(=O)C(C)n2nc(C)c3c(C)n(-c4ccccc4)nc3c2=O)c1 (stereo unspecified)	-13%	0	0%	-1%	?	?

High-throughput results deposited in PubChem BioAssay by National Center for Advancing Translational Sciences (NCATS).
